Experimental findings from PubChem BioAssay AID651635 (National Center for Advancing Translational Sciences (NCATS), 2013) are described below.

The whole screen tested about 400,000 compounds, of which about 1,900 (0.47%) were called active. Another 14% or so got no clear call; they are omitted. The call rests on the fitted dose curve; in most records, active means well fitted cell-killing curve with a large enough effect; inconclusive means small, poorly fitted or top-dose-only effect, or effect the other way; inactive means no such curve, though single readings can be large or run the other way. The sample as a whole holds a higher share of actives than the screen did.
Potency means the concentration at half of the fitted maximal effect.

The assay can be described thus: Viability Counterscreen for Primary qHTS for Inhibitors of ATXN expression. Further: nearly all actives have a fitted effect of over 40% in size. The following applies: S2 cells (HEK-293 line with an ATXN2-luciferase reporter) viability, CellTiter-Fluor protease fluorescence, 24 h; series mostly up to 56.7 µM; activity change, negative = cytotoxicity: at the top concentration. The text has this: Spinocerebellar ataxia type 2 (SCA2) is a multisystem neurodegenerative disease caused by a dominantly-acting mutation leading to expansion of a polyQ domain in the ataxin-2 protein (ATXN2). SCA2 patients develop progressive ataxia and later lose function in other neuronal systems. Prominent parkinsonian signs develop in some patients. Similar to many neurodegenerative disorders, no symptomatic or disease-modifying treatments are known.
The primary objective of the proposed research is to identify compounds inhibiting ATXN2 expression and to test them for efficacy in SCA2 mouse models. To this end, we have developed a cell-based assay paired with an in vivo mouse model using identical luciferase expression constructs. This approach takes advantage of an ATXN2-luciferase transgene, with the luciferase gene flanked by the upstream and downstream portions of the ATXN2 gene. This primary assay was tested against the NIH Molecular Libraries Small Molecule Repository (MLSMR).
NIH Chemical Genomics Center [NCGC]
NIH Molecular Libraries Probe Centers Network [MLPCN]
Assay Submitter (PI): Daniel Scoles, University of Utah
PROTOCOL TABLE (as described by Inglese J, Shamu CE and Guy RK. 2007)
SEQUENCE No. (e.g., 1, 2, 3, etc.); […] (e.g., Cells, Incubation, Reagent, etc.); VALUE; DESCRIPTION.
1; Cells; 4 uL; white, solid bottom, 1536-well Greiner assay plate.
2; Incubation; 2 hr; 37 degree C in 5% humidified CO2.
3; Compounds; 23 nL; Kalypsis pintool (Wako USA) equipped with a 1536-well pin head.
4; Incubation; 24 hr; 37 degree C in 5% humidified CO2.
5; Reagent; 1 uL; Gly-Phe-7-Amino-4-trifluoromethylcoumarin.
6; Incubation; 30 min; 37 degree C in 5% humidified CO2.
7; Detection; Fluorescence; ViewLux plate reader (PerkinElmer).
8; Reagent; 3 uL; SteadyGlo luciferase solution (Promega).
9; Incubation; 5 min; room temperature.
10; Detection; Luminescence; ViewLux plate reader (PerkinElmer).
NOTES (numbers refer to Sequence numbers above)
1. S2 cells expressing ATXN2-luciferase reporter were suspended in phenol-red free DMEM and dispensed in assay plates using a Multidrop Combi dispenser (Thermo Fisher Scientific).
2. Assay plates were incubated. Evaporation was prevented by covering assay plates with metal lids containing holes to allow gas diffusion.
3. […] Vehicle-only plates, with DMSO being pin-transferred to columns 5-48, were inserted uniformly at the beginning and the end of each library to monitor and record any shifts in assay performance.
5. 125 uM Gly-Phe-7-Amino-4-trifluoromethylcoumarin (MP Biomedicals) working concentration was used at a final concentration of 25 uM.
7. To assess cell viability; the assay plates were read using the ViewLux high-throughput CCD imager (PerkinElmer), wherein single end-point fluorescence measurement was acquired (excitation 405/10; emission 540/25 nm).
8. Detection reagent SteadyGlo Luciferase (Promega) was added to the assay plate.
10. Luminescence is then measured on the ViewLux imager equipped with a clear emission filter using a 2 sec exposure. All screening operations were performed on a fully integrated robotic system (Kalypsys) containing one RX-130 and two RX-90 anthropomorphic robotic arms (Staubli).
Inglese J, Shamu CE and Guy RK, Reporting data from high throughput screening of small molecule libraries, Nature Chemical Biology, 2007, 3(8): 438-441. doi.org/10.1038/nchembio0807-438.
As for `O=c1[nH]c2ccccc2n1C1CCN(C(c2ccnc3ccccc23)c2nnnn2Cc2ccccc2)CC1` (stereo not given), the Potency was 12.6 µM (active).
In the case of `CCN1C[C@]2(C)CC[C@H](O)[C@@]34[C@@H]5CC6[C@@H](OC)C[C@@](O)([C@@H]5[C@@H]6O)[C@H](C[C@@H]23)[C@H]14`, the “activity change, negative = cytotoxicity” value was -4.51% [at 25.4 µM] (inactive).
In the case of `CCOC(=O)c1c(C)c(C(=O)N2CCC3(CC2)OCCO3)c(C)n1CC`, the “activity change, negative = cytotoxicity” value is -18.8% (inactive).
`CCOP(=O)(OCC)C(O)c1ccc(OC)cc1OC` (stereo not given): the “activity change, negative = cytotoxicity” value was -10.4% (inactive).
Same read-out and setting: with `Clc1ccc([C@@H]2C[C@H]3CC[C@@H]2N3)cn1` the figure was -15.3% [at 114 µM] (inactive).
With `Cc1cc(OCc2cc(C(=O)O)oc2C)c2c3c(c(=O)oc2c1)CCCC3`, the “activity change, negative = cytotoxicity” value is 7.94% (inactive).
Turning to `Cc1nnc(NC(=O)c2cccn(Cc3cccc(F)c3)c2=O)s1`, the “activity change, negative = cytotoxicity” value is -19.4% (inactive).
On to `CC(C)=C[C@@H]1[C@@H](C(=O)OCc2coc(Cc3ccccc3)c2)C1(C)C`, for which the “activity change, negative = cytotoxicity” value is 9.08% (inactive).
With `CO[C@]12CC[C@@]3(C[C@@H]1[C@](C)(O)C(C)(C)C)[C@@H]1Cc4ccc(O)c5c4[C@@]3(CCN1CC1CC1)[C@H]2O5`, the Potency was 35.5 µM (active).
On to `Oc1ccc2c3c1OC1[C@H](O)CC[C@@]4(O)[C@@H](C2)N(CC2CC2)CC[C@]314` (stereo not given in full), for which the Potency result is “inactive”.
Take `Cc1ccc(Cn2nnnc2CN2CCC(n3nnc4ccccc43)CC2)cc1`: the “activity change, negative = cytotoxicity” value was -3.67% (inactive).
Same read-out and setting: with `COC(=O)C1=C(c2ccc(F)cc2OCc2ccccc2)C[C@@H]2CC[C@H]1N2C(=O)NCc1ccc2[nH]ccc2c1` the figure was -34.1% (inactive); with `C[C@]12CC[C@@H]3C(=CCc4cc(O)ccc43)[C@@H]1CCC2=O`, -14% [at 25.4 µM] (inactive); with `Cc1ccsc1C(=O)C1CCCN(Cc2ccc(O)cc2)C1` (stereo not given), -7.9% (inactive).
With `CC(=O)NC(=O)NC(C)Cc1ccccc1` (stereo not given), the “activity change, negative = cytotoxicity” value was -18.5% (inactive).
For `CC[N+]1(CCOC(=O)C(O)(c2ccccc2)c2ccccc2)CCCCC1`, the “activity change, negative = cytotoxicity” value was 16.1% (inactive).
As to `CC1N=C(N)OC1c1ccccc1` (stereo not given), the “activity change, negative = cytotoxicity” value is -1.45% [at 114 µM] (inactive).
Same read-out and setting: the same measure for `O=C(CSc1ccccc1)Nc1ccc(C(=O)Nc2cccc(O)c2)cc1`: -57.2% (inactive); for `CCCOC(=O)c1cncn1C(C)c1ccccc1` (stereo not given): 0.735% (inactive).
For `Cc1ccc(N2C(=O)NC(=O)C(CCc3ccncc3)(Cc3cccc(Cl)c3Cl)C2=O)cc1` (stereo not given), the “activity change, negative = cytotoxicity” value was -29.8% (inactive).
Consider `C[C@]12CC[C@H](O)C[C@@H]1CC[C@H]1[C@H]2CC[C@]2(C)C(=O)CC[C@@H]12`, for which the Potency result is “inactive”.
`CCN1C[C@@]2(COC)CC[C@H](OC)[C@]34[C@@H]1[C@]1(OCO[C@@]15C[C@@H](OC)C1C[C@H]3[C@H]5[C@@H]1OC)[C@H](O)[C@@H]24`: the “activity change, negative = cytotoxicity” value is -11% [at 25.4 µM] (inactive).
`COc1cccc(-c2ccc(O)c(CNC3CN4CCC3CC4)c2)n1` (stereo not given): the “activity change, negative = cytotoxicity” value is 5.68% (inactive).
With `CC[C@H]1CN2CCc3cc(OC)c(OC)cc3[C@@H]2C[C@@H]1C[C@H]1NCCc2cc(OC)c(OC)cc21`, the Potency was 39.8 µM (active).
The same measure, in the same setting: the same measure for `O=c1[nH]c2ccccc2n1C1CCN(C(c2ccccc2)c2nnnn2Cc2ccccc2)CC1` (stereo not given): 7.08 µM (active).
Regarding `CCCCC1C(=O)NC(=O)N(C2CCCCC2)C1=O` (stereo not given), the “activity change, negative = cytotoxicity” value was -8.69% (inactive).
Take `CC(=CCOc1ccc2ccc(=O)oc2c1)C1=CC(=O)C(C)(C)O1`: the “activity change, negative = cytotoxicity” value was -34.9% (inactive).
With `Cc1ccc(Cl)cc1N1CCN(C(=O)C2CCC(CNS(=O)(=O)c3cccs3)CC2)CC1` (stereo not given), the “activity change, negative = cytotoxicity” value is -31.8% (inactive).
Consider `CN(Cc1cccc2ncccc12)C(=O)c1cnn(-c2nccc(-c3ccccc3F)n2)c1C1CC1`, for which the Potency is 22.4 µM (active).
As for `CC(Cc1ccccc1)NCCC(c1ccccc1)c1ccccc1` (stereo not given), the Potency is 20 µM (active).
For `COc1ccccc1C(=O)N[C@@H]1c2ccccc2C2(CCN(Cc3nc(C(C)C)cs3)CC2)[C@H]1O`, the Potency was 35.5 µM (active).
For `CCOC(=O)c1c(-c2ccccc2)oc2ccc(OC(=O)N(C)C)cc12`, the “activity change, negative = cytotoxicity” value is 4.74% (inactive).
As to `CCC(=NCCc1ccccc1)c1c(O)n(C2CCCCC2)c(=O)[nH]c1=O`, the “activity change, negative = cytotoxicity” value is -28.9% (inactive).
For the compound `CCOC(=O)[C@]12Cc3cc(OC)ccc3[C@H]1N(C(C)C)C(=O)c1ccccc12`, the Potency is 11.2 µM (active).
As to `O=P1(N(CCCl)CCCl)NC(OO)CCO1` (stereo not given), the “activity change, negative = cytotoxicity” value is 3.6% (inactive).
Turning to `CN1[C@@H]2CC[C@H]1CC(OC(=O)c1cc(Cl)cc(Cl)c1)C2` (stereo not given in full), the “activity change, negative = cytotoxicity” value was -11.7% (inactive).
As to `CN(C)c1ccc(/C=C2\CC3C4CC=C5CC(O)CCC5(C)C4CCC3(C)C2=O)cc1` (stereo not given), the “activity change, negative = cytotoxicity” value is -18.1% (inactive).
`CCOC(=O)[C@]12Cc3ccccc3[C@H]1N(C1CCCCC1)C(=O)c1cc(OC)ccc12`: the Potency was 10 µM (active).
On to `C[C@H]1CC[C@@]2(NC1)O[C@@H]1C[C@H]3[C@@H]4CC=C5C[C@@H](O)CC[C@]5(C)[C@@H]4CC[C@]3(C)[C@@H]1[C@@H]2C`, for which the “activity change, negative = cytotoxicity” value was -10.1% [at 25.4 µM] (inactive).
Take `CC1=C(C(=O)O)N2C(=O)[C@@H](N)[C@H]2SC1`: the “activity change, negative = cytotoxicity” value is 3.3% [at 25.4 µM] (inactive).
In the case of `CC(Cc1ccccc1)NC=O` (stereo not given), the “activity change, negative = cytotoxicity” value was -23.5% (inactive).
For the compound `Cc1cc(-c2ccc(N)c(C)c2)ccc1N`, the “activity change, negative = cytotoxicity” value is -2.03% (inactive).
As to `COC(=O)C1=C(c2ccc(Cl)c(C(F)(F)F)c2)C[C@@H]2CC[C@H]1N2C(=O)NC1CC1`, the “activity change, negative = cytotoxicity” value was -40.4% (inactive).
Consider `O=C(Cn1c(=O)n(CC2CS2)c2ccccc21)N1CCCCC1` (stereo not given), for which the “activity change, negative = cytotoxicity” value was -4.21% (inactive).
Regarding `NCC(O)c1ccc(O)cc1` (stereo not given), the Potency result is “inactive”.
